An excerpt weighted towards active compounds, which were near 1.2% of everything screened.
Avidin bead fluor: compound fluoresces at 488/530 nm on avidin beads | compound fluorescence 488/530 nm, flow cytometry; stronger effect = higher value | fluorescence (KMESF) at 10 µM | hit rate 0.38% among 220,000; in the data active = fluorescence above about 47
GSH fluor: compound fluoresces at 488/530 nm on GSH beads; GSH beads flow cytometry, compound fluorescence 488/530 nm; stronger effect = higher value; fluorescence (KMESF) at 10 µM; hit rate 0.25% among 190,000; AID 1776; in the data active = fluorescence above about 89;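 note: glutathione beads carrying GST-tagged Bcl family fusion proteins plus one bare bead set; values are compound well signal with DMSO vehicle wells as background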
RGS7-Gao reg: modulates binding of RGS7 to human Galphao. P09471. Multiplexed bead flow cytometry; actives lie on both sides. binding response (% of control), % at 10 µM. hit rate 0.35% among 220,000. AID 1439; in the data active = binding response below about 49% or above about 150%; inconclusive = no clear call, values can overlap the other calls; inactive = in between;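 note: fluorescent Galphao held in activated GDP-AlF4 state binding bead-coupled RGS7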
RGS8-Gao: modulates binding of RGS8 to human Galphao; P09471; multiplexed bead flow cytometry; actives lie on both sides; response (percent of control binding), % at 10 µM; hit rate 0.34% among 220,000; AID 1423; in the data active = response below about 60% or above about 140%; inactive = in between;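 note: Galphao activated as the GDP aluminium fluoride complex binding bead-coupled RGS8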
RGS16-Gao HTS: modulates binding between human RGS16 and Galphao; O15492+P09471; binding response (% of control), % at 10 µM; hit rate 0.38% among 220,000; bead-based flow cytometry RGS16-Galphao binding, fluorescence; actives lie on both sides; AID 1441; call rule not given here;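 note: Galphao activated by GDP with aluminum fluoride before binding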
Target sequence (O15492 whole entry, looked up): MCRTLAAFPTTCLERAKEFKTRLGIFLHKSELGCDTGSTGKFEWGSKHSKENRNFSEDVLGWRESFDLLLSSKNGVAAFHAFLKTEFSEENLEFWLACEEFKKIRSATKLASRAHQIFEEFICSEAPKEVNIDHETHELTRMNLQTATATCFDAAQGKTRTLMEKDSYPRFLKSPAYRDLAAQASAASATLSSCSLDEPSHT
Target sequence (P09471 whole entry, looked up): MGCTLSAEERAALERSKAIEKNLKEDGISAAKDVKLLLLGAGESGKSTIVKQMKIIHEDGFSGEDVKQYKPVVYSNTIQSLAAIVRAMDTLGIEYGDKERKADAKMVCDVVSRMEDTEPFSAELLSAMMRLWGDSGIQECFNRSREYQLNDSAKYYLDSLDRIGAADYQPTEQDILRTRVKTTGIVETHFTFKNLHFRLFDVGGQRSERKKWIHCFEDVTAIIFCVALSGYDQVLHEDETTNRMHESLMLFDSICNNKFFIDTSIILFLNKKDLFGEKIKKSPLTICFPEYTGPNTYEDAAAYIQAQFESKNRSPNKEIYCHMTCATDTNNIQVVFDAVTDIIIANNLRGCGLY
RGS4-Gao reg: modulates binding of RGS4 to human Galphao | hit rate 0.33% among 220,000 | P09471 | Multiplexed bead flow cytometry; actives lie on both sides | binding response (% of control), % at 10 µM; in the data active = binding response below about 49% or above about 150%; inactive = in between;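 note: fluorescent Galphao activated with aluminum fluoride binding bead-coupled RGS4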
Numbers without * were called inactive; u = inconclusive; x = no result given; + = active, no number; [ ] = remark or other dose.

SMILES	Avidin bead fluor	GSH fluor	RGS7-Gao reg	RGS8-Gao	RGS16-Gao HTS	RGS4-Gao reg
CCOc1cc(/C=N/NC(=O)c2cccnc2)cc(Br)c1OCC(N)=O	11	10	106	97	97	97
CCOC(=O)CC(NC(=O)c1cccc2c1C(=O)N(Cc1cccnc1)C2)c1ccc(OC(C)C)cc1 (centres undefined)	8	18	109	101	101	101
Cc1sc(NC(=O)c2cccs2)c(C(=O)OC(C)C)c1C	5	102*	105	106	108	110
CC1CCCN(C(=O)C2CCN(CCCc3ccccc3)CC2)C1 (centres undefined)	35	24	98	97	95	91
NNC(=S)Nc1c(F)cc(F)cc1Br	9	x	u	106	113	110
COc1ccccc1NC(=S)NC(C)=O	10	9	102	100	101	102
C/C(=N\NC(=O)COc1cccc(Cl)c1)c1ccc2c(c1)OCCO2	19	314*	105	99	108	110
Cc1ccc(C2=NN(CCC(=O)NCc3ccc4c(c3)OCO4)C(=O)CC2)cc1	32	226*	115	97	119	115
CCCCCOC(=O)CSc1n[nH]c(=O)[nH]c1=O	9	273*	99	102	103	100
CCN(CC)c1ccc2cc(-c3nc(-c4ccc(OC)cc4)cs3)c(=O)oc2c1	636*	445*	+[activator]	177*[activator]	923*[activator]	808*[activator]
COc1ccc(N2C(=O)C(CC(=O)O)S/C2=C\C(C)=O)cc1 (centres undefined)	6	251*	96	97	99	94
O=C(NC(c1ccccc1)c1ccccc1)c1ccc(S(=O)(=O)C(F)F)cc1	58*	16	110	100	102	102
CCN(C(=O)CSc1ccc2ccccc2n1)C1CCS(=O)(=O)C1 (centres undefined)	10	16	103	104	109	104
CC(=O)Nc1ccc(NC(=O)COc2cccc3c2OC(C)(C)C3)cc1	58*	7	111	99	97	99
CC1CCCC(NC(=O)C2CCN(S(=O)(=O)N3CCCCC3)CC2)C1C (centres undefined)	10	18	u	102	107	104
C=CCN=C1S/C(=C\c2ccc(Cl)cc2)C(=O)N1CC=C	49*	x	u	98	114	122
Cn1c(=O)c2c(nc(SCCN3CCOCC3)n2Cc2ccccc2Cl)n(C)c1=O	26	16	103	101	103	101
Cc1cccc(C)c1OCC(O)CNC(C)C (centres undefined)	2	40	100	88	37	98
Cn1c(=O)c2c(nc(NCCO)n2CCc2ccccc2)n(C)c1=O	3	15	94	92	69	90
CCCCNc1c(N)n(CC(C)C)c(=O)[nH]c1=O	12	12	u	102	99	100
CSCCC(NC(N)=O)C(=O)NCc1cccc(Cl)c1 (centres undefined)	7	6	105	109	126	109
CC1=C(C(=O)Nc2ccc(F)c(F)c2)C(c2cccs2)NC(=S)N1 (centres undefined)	2	6	102	103	108	102
O=S(=O)(Nc1cccc(-c2nc3cccnc3s2)c1)c1ccc2c(c1)CCCC2	5	17	105	103	101	104
Cn1c(SCC(N)=O)nnc1-c1ccccc1	14	49	106	105	115	107
Cc1ccc(-c2ccc(CCC(=O)O)n2Cc2ccco2)cc1	49*	13	100	98	96	95
SMILES	Avidin bead fluor	GSH fluor	RGS7-Gao reg	RGS8-Gao	RGS16-Gao HTS	RGS4-Gao reg
O=[N+]([O-])c1ccc(-c2n(-c3ccccn3)c3ccccc3[n+]2-c2ccccn2)cc1	9	x	u	102	107	101
C=C(C)c1cccc(C(C)(C)NC(=O)N2CCN(CC)CC2)c1	32	19	98	104	109	100
COc1ccc(NC(=S)N(CCN(C)C)C(C)c2ccco2)cc1Cl (centres undefined)	28	152*	113	104	121	111
Cc1ccc(C(=O)NCCc2ccc(S(N)(=O)=O)cc2)cc1[N+](=O)[O-]	14	8	107	105	115	103
Cc1ccc(-n2c(N)c(C(=O)Nc3c(C)n(C)n(-c4ccccc4)c3=O)c3nc4ccccc4nc32)cc1C	20	11	96	99	106	96
COc1ccc(-c2nnn(CC(=O)N3CCOCC3)n2)cc1	79*	34	118	97	95	100
Cc1cc(C)n(CC(O)CN(c2ccccc2)S(=O)(=O)c2ccccc2)n1 (centres undefined)	67*	39	146	96	116	100
C/C(Cn1cnc([N+](=O)[O-])n1)=N\NC(=O)c1ccc(O)cc1O	13	25	101	103	104	102
O=C(CN1CCOCC1)NCc1ccccc1	62*	31	135	99	98	102
O=C(COc1ccccc1)N1CCN(c2ccc([N+](=O)[O-])c(N3CCCCC3)c2)CC1	54*	30	117	101	103	105
O=C(CSc1ccc(Cl)cc1)N/N=C/c1cccnc1	6	15	96	87	61	94
CCOc1ccc(-c2nn[nH]n2)cc1	8	275*	105	103	106	101
CC(C)=CCC(C)(C)C1OCCN1C(=O)Nc1ccccc1 (centres undefined)	8	258*	103	101	109	102
Cc1ccnc2nc(C(=O)N3CCN(c4ccc(F)cc4)CC3)nn12	5	249*	97	95	58	97
COc1ccccc1C(=O)Nc1nnc(SCC(=O)Nc2ccc3c(c2)oc2ccccc23)s1	14	811*	102	103	111	100
C=CCNS(=O)(=O)c1cccc2cc(C(=O)O)c(O)cc12	50*	22	108	100	104	99
Cc1cc(=O)[nH]c(SCC(=O)Nc2cccc3ccccc23)c1C#N	132*	29	184*[activator]	115	219*[activator]	224*[activator]
COc1ccccc1NC(=O)Nc1ccnn1C1CCCCC1	6	266*	97	96	102	100
CCOC(=O)C1=C(C)OC(N)=C(C(=O)OCC)C1c1ccncc1 (centres undefined)	10	244*	106	102	111	100
Cc1ccc(S(=O)(=O)N(C)Cc2nc(-c3ccncc3)no2)cc1	50*	17	105	101	102	102
Nc1nc2c(Cl)ccc(Cl)c2s1	9	22	106	101	105	103
